Assay results from PubChem BioAssay (NCATS).
Several values for one entry are separate records, joined by “and”; a condition that tells them apart may be missing. Identical values can stand only once. Values without a mark were called inactive. Inconclusive results are not listed. A call without a number means that no potency is given here. Activity calls are given as the source filed them. Calls follow the shape of the dose curve; as a rule, active = well fitted curve in the direction sought with a large enough effect; inconclusive = small, poorly fitted or top-dose-only effect, or another doubt; inactive = no such curve, though single readings can be large; an effect the other way counts as inactive or inconclusive.

What was measured:
[1] = Primary qHTS for inhibitors of nuclear receptor binding SET domain protein 2 (NSD2) in an RCH-ACV wild type WT cells (2C) (AID 1645877); also: nearly all actives have a fitted effect of over 70% in size; also: potency is read from the fitted curve at half-maximal effect
[2] = molecular target: Glutathione peroxidase 1 (Homo sapiens) (UniProt P07203); test: Primary qHTS Assay for Inhibitors of Recombinant Selenoprotein Glutathione Peroxidase 1 (GPX1) (AID 1845191); also: nearly all actives have a fitted effect of over 65% in size
Sequence of Glutathione peroxidase 1 (Homo sapiens) (P07203 whole entry, looked up): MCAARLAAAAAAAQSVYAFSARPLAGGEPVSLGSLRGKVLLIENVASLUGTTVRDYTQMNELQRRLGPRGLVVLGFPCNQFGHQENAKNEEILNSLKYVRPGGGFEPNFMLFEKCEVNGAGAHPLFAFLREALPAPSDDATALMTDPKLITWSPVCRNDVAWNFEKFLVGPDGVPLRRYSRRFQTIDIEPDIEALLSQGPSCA
Summary of the method: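 GR-coupled readout: NADPH consumption tracked by fluorescence, ex 340/em 450 nm, at t=0 and after 15 min at RT. Final mix 10 nM GPX1, 1 mM GSH, 0.5 mM CHP, 0.5 mM NADPH, 100 nM GR, 0.01% BSA, following 30 min enzyme–compound preincubation.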

[3] = molecular target: Phospholipid hydroperoxide glutathione peroxidase GPX4 (Homo sapiens) (UniProt P36969); test: Primary qHTS Assay for Inhibitors of Recombinant Selenoprotein Glutathione Peroxidase 4 (GPX4) (AID 1845192); also: nearly all actives have a fitted effect of over 65% in size; as to activity change, negative = inhibition: series mostly up to about 50 µM
Sequence of Phospholipid hydroperoxide glutathione peroxidase GPX4 (Homo sapiens) (P36969 whole entry, looked up): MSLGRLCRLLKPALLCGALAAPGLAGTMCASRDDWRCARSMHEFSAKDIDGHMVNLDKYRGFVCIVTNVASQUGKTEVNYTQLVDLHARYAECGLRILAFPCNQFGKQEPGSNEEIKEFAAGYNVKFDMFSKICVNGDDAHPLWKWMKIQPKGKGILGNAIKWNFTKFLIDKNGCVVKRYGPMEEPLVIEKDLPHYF
Summary of the method: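 Steps: GPX4 plus compound, 30 min RT; add GR/GSH/NADPH master mix; start with cumene hydroperoxide; read 340/450 nm fluorescence at 0 and 15 min. Finals were 200 nM GPX4, 1 mM GSH, 0.5 mM CHP, 0.5 mM NADPH, 100 nM GR.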

[4] = molecular target: Luciferin 4-monooxygenase (Photinus pyralis) (UniProt P08659); test: Primary firefly luciferase (FLuc) qHTS assay for identification of artifact compounds. (AID 1845220); also: nearly all actives have a fitted effect of over 60% in size; as to activity change, negative = inhibition: series mostly up to about 54 µM
Summary of the method: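 Enzymatic FLuc inhibition assay: compounds pre-exposed to luciferin/ATP (10 uM each) for 15 min, then purified P. pyralis enzyme at 10 nM added. Read-out: luminescence at 5 min.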

[5] = test system: Nanoluciferase (engineered Oplophorus gracilirostris luciferase); test: Primary Nanoluciferase (NLuc) qHTS assay for identification of artifact compounds. (AID 1845222);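 also: NLuc secreted into diluted conditioned medium of S16 cells; series mostly up to about 54 µM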
Summary of the method: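 S16 cell supernatant NLuc, 1:55; cpds qHTS; 15 min RT dark; Nano-Glo substrate 1:100, 5 min; luminescence; Hill fit of % inhibition.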

[6] = Primary redox qHTS assay for identification of artifact compounds. (AID 1845223)
Summary of the method: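 Redox-cycling detection via DTT (250 uM final) oxidation coupled to Amplex Red (25 uM)/HRP (250 mU/mL) in HBSS. 15 min preincubation plus 30 min after DTT, room temperature. Ex/Em 525/598 nm; 4-parameter Hill fit against DMSO and 10 uM DA3003.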

In the case of CC(/C=C/C1=CC2=CC(=O)C(C)(O)C(O)C2=CO1)=C\C(C)CCO (stereo unspecified), the Potency [1] is reported as “inactive”, the Potency [2] is reported as “inactive” and the Potency [3] is reported as “inactive”. For the same compound, the Potency [4] was “inactive”, the Potency [5] was “inactive” and the Potency [6] was “inactive”.
With CC1C(OC(=O)c2ccccc2)C(O)C2C(C(=O)O)=COC(OC3OC(CO)C(O)C(O)C3O)C12 (stereo unspecified) the Potency [1] was “inactive”, the Potency [2] was “inactive” and the Potency [3] was “inactive”. For the same compound, the Potency [4] was “inactive”, the Potency [5] was “inactive” and the Potency [6] was “inactive”.
In the case of C=C(CO)C12OC1C1(C)C(=CC2=O)C(O)C(O)CC1C (stereo unspecified), the Potency [1] is reported as “inactive”, the Potency [2] is reported as “inactive” and the Potency [3] is reported as “inactive”. For the same compound, the Potency [4] was “inactive”, the Potency [5] was “inactive” and the Potency [6] was “inactive”.
With CC(=O)CC1CCC(C(C)C(=O)OCC(O)CO)O1 (stereo unspecified) the Potency [1] was “inactive”, the Potency [2] was “inactive” and the Potency [3] was “inactive”. For the same compound, the Potency [4] was “inactive” and the Potency [5] was “inactive”.
With CC(O)/C=C/C1(O)C2(C)COC1(C)CC(O)C2 (stereo unspecified) the Potency [1] was “inactive”, the Potency [2] was “inactive” and the Potency [3] was “inactive”. The Potency [4] was “inactive” and the Potency [5] was “inactive”.
With CN1CCN(c2ccc(C(=O)Nc3n[nH]c4ccc(Cc5cc(F)cc(F)c5)cc34)c(NC3CCOCC3)c2)CC1 the Potency [1] was 3.65 µM (active) and 4.17 µM (active) and 6.51 µM (active), the Potency [2] was “inactive” and the Potency [3] was “inactive”. For the same compound, the Potency [4] was “inactive”, the Potency [5] was “inactive” and the Potency [6] was “inactive”.
In the case of Cc1cc(NC(=O)Nc2ccc(F)c(F)c2)n(-c2ccccc2)n1, the Potency [1] is reported as “inactive”, the Potency [2] is reported as “inactive” and the Potency [3] is reported as “inactive”. For the same compound, the Potency [4] was “inactive”, the Potency [5] was “inactive” and the Potency [6] was “inactive”.
For COc1ccc(CC2C(=O)NC(C)C(=O)N(C)C3Cc4ccc(cc4)Oc4cc(ccc4OC4OC(CO)C(O)C(O)C4O)CC(C(=O)NC(C)C(=O)NC(C)C(=O)N2C)N(C)C3=O)cc1 (stereo unspecified), the Potency [1] was 9.7 nM (active), the Potency [2] was “inactive” and the Potency [3] was “inactive”. It also gave an activity change, negative = inhibition [4] of -7.7% [at 11.6 µM] and an activity, negative = inhibition [5] of -5.37% [at 11.6 µM].
For CC1C=CC2CCCCC2C1CCC1CC(O)CC(=O)O1 (stereo unspecified), the Potency [1] was “inactive”, the Potency [2] was “inactive” and the Potency [3] was “inactive”. For the same compound, the Potency [4] was “inactive” and the Potency [5] was “inactive”.
For CC(CO)C1CCC2(C)CC3C(CO)CC(O)C3C(C)(O)C/C=C/12 (stereo unspecified), the Potency [1] was “inactive”, the Potency [2] was “inactive” and the Potency [3] was “inactive”. For the same compound, the Potency [4] was “inactive” and the Potency [5] was “inactive”.
For O=C(O)C1CN(Cc2ccc(-c3nc4cc(Cc5ccccc5F)ccc4s3)c(F)c2)C1, the activity change, negative = cell killing [1] was 2.02% [at 9.23 µM], the activity, negative = inhibition [2] was -8.84% [at 9.52 µM] and the activity change, negative = inhibition [3] was 8.48% [at 9.73 µM]. The activity change, negative = inhibition [4] was -1.19% [at 11.6 µM], the activity, negative = inhibition [5] was -0.199% [at 11.6 µM] and the redox activity (% of DA3003) [6] was -6.07% [at 11.5 µM].
In the case of CC(C)=CCC/C(C)=C/CCC1(C)Oc2c(c(O)cc3c2CN(C(CCC(=O)O)C(=O)O)C3=O)CC1O (stereo unspecified), the Potency [1] is reported as “inactive”, the Potency [2] is reported as “inactive” and the Potency [3] is reported as “inactive”. For the same compound, the Potency [4] was “inactive” and the Potency [5] was “inactive”.
With C=C1C(O)C[C@@H]2C(C(=O)O)=CO[C@@H](O[C@@H]3O[C@H](CO)[C@@H](O)[C@H](O)[C@H]3OC(=O)c3ccc(O)cc3)[C@H]12 (stereo partly specified) the Potency [1] was “inactive”, the Potency [2] was “inactive” and the Potency [3] was “inactive”. The Potency [4] was “inactive” and the Potency [5] was “inactive”.
For CC1=C(C(=O)O[C@@H]2O[C@H](COC3OCC(O)C(O)C3O)[C@@H](O)[C@H](O)[C@H]2O)C(C)(C)CCC1 (stereo partly specified), the Potency [1] was “inactive”, the Potency [2] was “inactive” and the Potency [3] was “inactive”. The Potency [4] was “inactive” and the Potency [5] was “inactive”.
With Cc1ccc(C(=O)N(CCCN)C(c2oc3cc(Cl)ccc3c(=O)c2Cc2ccccc2)C(C)C)cc1 (stereo unspecified) the Potency [1] was “inactive”, the Potency [2] was “inactive” and the Potency [3] was “inactive”. The Potency [4] was “inactive” and the Potency [5] was “inactive”.
With CCCCNc1ncc2c(-c3ccc(CN4CCN(C)CC4)cc3)cn(C3CCC(O)CC3)c2n1 (stereo unspecified) the Potency [1] was 205 nM (active) and 332 nM (active) and 662 nM (active), the Potency [2] was “inactive” and the Potency [3] was “inactive”. The Potency [4] was “inactive” and the Potency [5] was “inactive”.
In the case of COc1ccc(/C=C\C(=O)O)c(O[C@@H]2O[C@H](CO)[C@@H](O)[C@H](O)[C@H]2O)c1, the Potency [1] is reported as “inactive”, the Potency [2] is reported as “inactive” and the Potency [3] is reported as “inactive”. For the same compound, the Potency [4] was “inactive”, the Potency [5] was “inactive” and the Potency [6] was “inactive”.
For c1cc(Nc2cc(C3CC3)[nH]n2)nc(Nc2ccc3nc[nH]c3c2)n1, the Potency [1] was 468 nM (active), the Potency [2] was “inactive” and the Potency [3] was “inactive”. The Potency [4] was “inactive”, the Potency [5] was “inactive” and the Potency [6] was “inactive”.
With CO[C@H]1/C=C\O[C@@]2(C)Oc3c(C)c(O)c4c(O)c(c5c(nc6cc(C)ccn65)c4c3C2=O)NC(=O)/C(C)=C\C=C/[C@H](C)[C@H](O)[C@@H](C)[C@@H](O)[C@@H](C)[C@H](OC(C)=O)[C@@H]1C the Potency [1] was 10300 nM (active), the Potency [2] was “inactive” and the Potency [3] was “inactive”. The Potency [4] was “inactive” and the Potency [5] was “inactive”.
For C=C1CCC2C(C)(C(=O)O)CCCC2(C)C1CC/C(=C\CO)CO (stereo unspecified), the Potency [1] was “inactive”, the Potency [2] was “inactive” and the Potency [3] was “inactive”. The Potency [4] was “inactive”, the Potency [5] was “inactive” and the Potency [6] was “inactive”.
With C=CC1C(OC2OC(CO)C(O)C(O)C2O)OC=C2C(=O)N3C(C(=O)O)Cc4c([nH]c5ccccc45)C3CC21 (stereo unspecified) the Potency [1] was “inactive”, the Potency [2] was “inactive” and the Potency [3] was “inactive”. For the same compound, the Potency [4] was “inactive” and the Potency [5] was “inactive”.
With Cc1cccc(/C=N/Nc2cc(N3CCOCC3)n3nc(-c4ccncc4)cc3n2)c1 the Potency [1] was 515 nM (active), the Potency [2] was “inactive” and the Potency [3] was “inactive”. The Potency [4] was “inactive”, the Potency [5] was “inactive” and the Potency [6] was “inactive”.
For Cc1onc(C(=O)N2CCN(C(c3ccc(Cl)cc3)c3ccc(Cl)cc3)CC2)c1[N+](=O)[O-], the Potency [1] was 145 nM (active), the Potency [2] was “inactive” and the Potency [3] was “inactive”. The Potency [4] was “inactive”, the Potency [5] was “inactive” and the Potency [6] was “inactive”.
With C[C@@H]1O[C@@H](O[C@H]2[C@H](O)[C@@H](O)[C@H](O[C@H]3[C@H](O[C@H]4CC[C@@]5(C)C(=CC[C@@H]6C5CC[C@]5(C)[C@@H]7[C@H](C[C@@H]65)O[C@]5(CC[C@@](C)(CO[C@@H]6O[C@H](CO)[C@@H](O)[C@H](O)[C@H]6O)O5)[C@H]7C)C4)O[C@H](CO)[C@@H](O)[C@@H]3O)O[C@@H]2CO)[C@H](O)[C@H](O)[C@H]1O (stereo partly specified) the Potency [1] was 2180 nM (active), the Potency [2] was “inactive” and the Potency [3] was “inactive”. The activity change, negative = inhibition [4] was -0.0839% [at 11.6 µM] and the activity, negative = inhibition [5] was 1.75% [at 11.6 µM].
